This passage reports Potency results from PubChem BioAssay (Tox21).

Test [1] can be described thus: qHTS assay for identifying genotoxic compounds that show differential cytotoxicity against isogenic chicken DT40 cell lines with known DNA damage response pathways - wild type cell line (AID 743012). Also: nearly all actives have a fitted effect of over 60% in size. The conditions noted are these: DT40 wild type chicken cells viability, CellTiter-Glo, 40 h; series mostly up to 68.4 µM. The source says:
U.S. Tox21 Program National Center for Advancing Translational Sciences [NCATS] NIH Chemical Genomics Center [NCGC] U.S. Environmental Protection Agency [EPA] National Institutes of Environmental Health Sciences [NIEHS] National Toxicology Program [NTP] U.S. Food and Drug Administration [FDA] Tox21 Assay Overview: DNA repair pathways play a critical role in cellular homeostasis by repairing DNA damage induced by endogenous processes and xenobiotics. Isogenic chicken DT40 cell lines deficient in different DNA repair pathways can be used to identify genotoxic compounds and aid in characterizing the nature of the DNA damage induced. Two DNA repair-deficient cell lines with disrupted genes, Rad54/Ku70 or Rev3, were used to screen the Tox21 10K compound library. […]
Tox21 Assay Protocol Summary: 300 DT40 wild type cells in 5 uL/well were dispensed into white, solid-bottom 1536-well plates using a Multidrop Combi (ThermoFisher Scientific, Waltham, MA) dispenser. […] After 5 uL per well of CellTiter-Glo reagent was added into each well of the assay plates, the plates were incubated for 30 min at room temperature and the luminescence intensity of the plates was measured using a ViewLux (PerkinElmer, Shelton, CT) plate reader.
Background: Quantitative high-throughput screening tests each substance at several concentrations.

Test [2] in a line: qHTS assay for identifying genotoxic compounds that show differential cytotoxicity against isogenic chicken DT40 cell lines with known DNA damage response pathways - Rev3 mutant cell line (AID 743014). Also: nearly all actives have a fitted effect of over 55% in size. Also: potency is read from the fitted curve at half-maximal effect. The conditions noted are these: chicken DT40 Rev3-/- viability, CellTiter-Glo, 40 h; series mostly up to 68.4 µM.
Test [3] can be described thus: qHTS assay for identifying genotoxic compounds that show differential cytotoxicity against isogenic chicken DT40 cell lines with known DNA damage response pathways - Rad54/Ku70 mutant cell line (AID 743015). Also: nearly all actives have a fitted effect of over 60% in size. The conditions noted are these: DT40 Rad54/Ku70 mutant viability, CellTiter-Glo, 40 h; series mostly up to 66.8 µM.

SMILES strings stand for the structures. Where “and” joins values, the source holds several entries; their conditions need not be identical. Identical values can stand only once. Inconclusive results are not listed. The source holds several records for some structures; these can differ, active in one and inactive in another. Calls of active or inactive are those of the source. Calls follow the shape of the dose curve; as a rule, active = well fitted curve in the direction sought with a large enough effect in the repeat runs; inconclusive = weak or mixed curves; inactive = no such curve, though single readings can be large; an effect the other way counts as inactive or inconclusive.

As for `CC(C)C(=O)OCC(C)(C)C(OC(=O)C(C)C)C(C)C` (stereo not drawn), the Potency result in test [1] and in test [3] was “inactive” in each case. Also, the Potency entry in test [2] was “inactive and 19.3 µM (active)”.
